Assay results from PubChem BioAssay AID504444 (National Center for Advancing Translational Sciences (NCATS), 2011).
About 7,500 (2.1%) of roughly 360,000 compounds were called active. Roughly 20% stayed inconclusive and do not appear here. For the sample, actives were picked, then their nearest neighbours and some compounds at random. A number with no mark means an inactive call. The call rests on the fitted dose curve; in most records, active means well fitted inhibition curve with a large enough effect; inconclusive means small, poorly fitted or top-dose-only effect, or effect the other way; inactive means flat fitted curve, though single readings scatter.

test: Nrf2 qHTS screen for inhibitors; conditions: A549 ARE-Fluc reporter, luciferase luminescence, 18-24 h; series mostly up to 46 µM; activity change, negative = inhibition: at the top concentration; further: nearly all actives have a fitted effect of over 60% in size
Description: NIH Molecular Libraries Probe Production Network [MLPCN]
NIH Chemical Genomics Center [NCGC]
Assay Provider: Shyam Biswal, Johns Hopkins University
Nrf2 is a transcription factor that maintains cellular redox homoestasis and protects cells from xenobiotics. Nrf2 binds to the antioxidant response element (ARE) to induce gene expression of a broad spectrum of genes that encode for antioxidants. […] Finding a small molecule that act as an inhibitor of Nrf2 function would represent a novel therapeutic target that could lead to improvement in survival of patients undergoing chemo- and/or radio- therapy.
This is the Nrf2 activity measured in the luminescent read.
1. Shibata, T., et al., Genetic Alteration of Keap1 Confers Constitutive Nrf2 Activation and Resistance to Chemotherapy in Gallbladder Cancer. Gastroenterology, 2008.
2. Sjoblom, T., et al., The consensus coding sequences of human breast and colorectal cancers. Science, 2006. 314(5797): p. 268-74.
NCGC Assay Protocol Summary:
A concentration-response assay was performed with A549 ARE_Fluc cells which are suspended in 5% FBS OPTI-MEM. Five uL were dispensed into 1536-well white TC-treated plate using the Kalypsys dispenser to achieve a density of 5000 cells/well in all columns except column 1. The plate is incubated at 37deg C at 5% CO2 for 2 hours before 23 nL of compounds are added with the Kalypsys pin tool equipped with a 1,536-pin array containing 10-nL slotted pins (FP1S10, 0.457-mm diameter, 50.8 mm long; V&P Scientific). The control compounds Budesonide and Staurosporine are both added at a concentration of 2mM and Budesonide is also added as a 1:10 titration, starting at 200uM, to achieve dose-response. After an 18-24 hour incubation at 37deg C at 5% CO2, 5ul of medium is added to column 1. Afterwards 1ul of 5x of CellTiter-Fluor (Promega) is added to every well. The plate is then incubated at 37deg C at 5% CO2 for 30 minutes before they are read on the ViewLux (Perkin Elmer) for a fluorescent read Ex=405(10)/Em=525(10) for a 3 second exposure, 2x binning, and high gain. Then 3 uL of 3x BugLite is dispensed into all wells and the plate is incubated at ambient room temperature for 15 minutes. Afterwards another ViewLux read is performed using the clear filter to get a luminescent read with the settings of 40 second exposure, 2x binning, and high gain. Cytotoxicity is assessed through the first fluorescent read and then biochemical activity against Nrf2 is measured in the luminescent read.
On the % scale 0 is the no-effect control and ±100 the full control effect; potency means the concentration at half of the fitted maximal effect.

Compound	activity change, negative = inhibition	Potency
O=C(CCC(=O)N1C[C@H]2C[C@@H](C1)c1cccc(=O)n1C2)NCc1ccccc1C(F)(F)F	-12.9%	
Cn1cc(C(=O)OCC(=O)N2CCCC2)c2ccccc21	5.8%	
COC(=O)[C@@H]1C(OC(=O)c2ccccc2)CC2CCC1N2C (stereo not given in full)	0.299%	
O=C(O)c1cc[c]([Sb](=[O])([OH])[OH])cc1[N+](=O)[O-]	13.5%	
COC(=O)C1=C(c2ccc3ccccc3c2)C[C@@H]2CC[C@H]1N2C(=O)NCCO	-2.19%	
CC[C@H]1CN2CCc3cc(OC)c(OC)cc3[C@@H]2C[C@@H]1C[C@H]1NCCc2cc(OC)c(OC)cc21		0.411 µM (active)
CC(C)Oc1cccc(C(=O)C2CCCN(C3CCOCC3)C2)c1 (stereo not given)	-9.14%	
COC(=O)C1=C(c2c(C)noc2C)C[C@@H]2CC[C@H]1N2C(=O)NCc1ccc2c(c1)OCO2	-8.27%	
Cc1cc(C(=O)OCC(=O)Nc2c(F)cccc2F)c(C)n1C1CC1	-16.9%	
CC12CCC(O)CC1CCC1C2CCC2(C)C(C(=O)CC(O)C(F)(F)F)CCC12 (stereo not given)	-6.35%	
CCC(=NCCc1ccccc1)c1c(O)n(C2CCCCC2)c(=O)[nH]c1=O		20.6 µM (active)
COC1=C[C@@H]2[C@@H]3Cc4ccc(OC)c(O)c4[C@]2(CCN3C)CC1=O	3.67%	
COC1=CC=C2[C@H]3Cc4ccc(OC)c5c4[C@@]2(CCN3C)C1O5 (stereo not given in full)	-4.83%	
CCc1ccc(OCC(=O)N2CCN(CC(=O)Nc3ccccc3Cl)CC2)cc1	5.6%	
CC(CC(C#N)(c1ccccc1)c1ccccc1)N1CCCCC1 (stereo not given)	3.56%	
CC1CCCN1CCC(C(N)=O)(c1ccccc1)c1ccccc1 (stereo not given)	-3.33%	
CC[C@H]1CC2CN3CCc4c([nH]c5ccccc45)C(C(=O)OC)(C2)C13 (stereo not given in full)	-5.41%	
CCn1cc2nc(SCc3ccccc3Cl)n(CCc3ccccc3)c(=O)c2n1		18.4 µM (active)
CCC(=O)c1ccc(OCC(=O)N2CCN(CC(=O)Nc3ccc(C)cc3)CC2)cc1	0.865%	
O=C1NC(=O)C(Cc2ccccc2)C(=O)N1	2.99%	
Cc1nn(-c2ccccc2)c(C)c1NC(=O)COC(=O)Cc1ccccc1	-2.94%	
CC1C(=O)OC2CCN3CC=C(COC(=O)C(C)(O)C1(C)O)C23 (stereo not given)	4.37%	
COC(=O)C1=C(c2ccccc2)C[C@@H]2CC[C@H]1N2C(=O)NCc1ccco1	6.49%	

Compound	activity change, negative = inhibition	Potency
O=P1(Oc2ccccc2)CC(O)C(O)C(COCc2ccccc2)O1 (stereo not given)	9.74%	
COC(=O)C1=C(c2ccc(F)cc2OCc2ccccc2)C[C@@H]2CC[C@H]1N2C(=O)NCc1ccc(Cl)cc1		23.1 µM (active)
CCOC(=O)CC(SP1(=S)OCC2(CCCCO2)C(C2CCCCO2)O1)C(=O)OCC (stereo not given)	-7.98%	
c1ccc(Cc2nn3c(Cn4cnc5ccccc54)nnc3s2)cc1		23.1 µM (active)
COC(=O)C1=C(c2cc3ccccc3s2)C[C@@H]2CC[C@H]1N2C(=O)NC(C)C	-24.6%	
O=C1C2(Cl)C3(Cl)C4(Cl)C(Cl)(Cl)C5(Cl)C3(Cl)C1(Cl)C5(Cl)C24Cl (stereo not given)	-14%	
Cc1ccccc1NC(=O)COC(=O)c1cc(C)n(C2CC2)c1C	3.85%	
O=C1C=C(NS(=O)(=O)c2ccccc2)C(=O)c2ccccc21		23.1 µM (active)
NS(=O)(=O)c1ccc(CCNC(=O)c2ccc(Cl)c(S(=O)(=O)N3CCCCCC3)c2)cc1		10.3 µM (active)
c1cc2c(cc1CCNC1CCCCCC1)OCO2	9.17%	
C[C@]12CC[C@H](O)CC1=C([N+](=O)[O-])CC1C2CC[C@@]2(C)C1CC[C@@H]2O (stereo not given in full)	0.87%	
Cc1ccc(Cl)cc1N1CCN(C(=O)C2CCC(CNS(=O)(=O)c3cccs3)CC2)CC1 (stereo not given)		10.3 µM (active)
COC(=O)C1=C(c2ccc(Cl)c(C(F)(F)F)c2)C[C@@H]2CC[C@H]1N2C(=O)NC(C)C	-21.4%	
c1ccc(C(CN2CCCCC2)c2ccccc2)cc1	2.82%	
CC1CNCCN1c1ccc(Cl)cc1 (stereo not given)	8.73%	
CN1CCC(N(C)Cc2cccnc2)CC1	-8.41%	
c1cc2c(cc1C1OCC3C(c4ccc5c(c4)OCO5)OCC13)OCO2 (stereo not given)	-12.8%	
COc1ccc(NC(=O)c2cn(CCC#N)nc2-c2ccc([N+](=O)[O-])cc2)cc1	2.75%	
CCOc1ccc(CNC(=O)c2cccc(Nc3nc4ccccc4n4nnnc34)c2)cc1OC		7.31 µM (active)
C=C(C)C1(CCCC)C(=O)NC(=S)NC1=O	-1.08%	
COC(=O)C1=C(c2ccc(F)cc2F)C[C@@H]2CC[C@H]1N2C(=O)NC1CC1	0.179%	
O=C1NC(=O)C(CCOc2ccccc2)(CCc2ccccc2)C(=O)N1	-22.3%	
